Assay results reported in PubChem BioAssay (EPA / NIEHS).
Values joined by “and” are separate entries in the source; they are usually repeats but may differ in a detail not shown here. Equal values may be shown once. Some structures have more than one record in an assay (separate samples or runs), and their calls can disagree. Active and inactive are the calls of the source. The calls were made as follows: active = hit-call score of the fitted dose curve at least 0.9, where 1 is the maximum; inactive = score below 0.9.

Experiment: ATG_TCF_b_cat_CIS: Attagene CIS-FACTORIAL HepG2 Assay for human T-Cell-Factor with beta-catenin (TCF/b-cat) (AID 2282965)
Conditions: HepG2 TCF/beta-catenin cis-reporter transcription, actives raise or lower the signal
Protocol: ATG_CIS is a cell-based, multiplexed-readout assay that uses HepG2, a human liver cell line, with measurements taken at 24 hours after chemical dosing in a 24-well plate.ATG_TCF_b_cat_CIS is one of 52 assay component(s) measured or calculated from the ATG_CIS assay. It is designed to make measurements of mRNA induction, a form of inducible reporter, as detected with fluorescence intensity signals by Reverse transcription polymerase chain reaction (RT-PCR) and Capillary electrophoresis technology.Data from the assay component ATG_TCF_b_cat_CIS was analyzed into 1 assay endpoint. This assay endpoint, ATG_TCF_b_cat_CIS, was analyzed with bidirectional fitting relative to DMSO as the negative control and baseline of activity. Using a type of inducible reporter, measures of mRNA for gain or loss-of-signal activity can be used to understand the reporter gene at the transcription factor-level as they relate to the gene TCF7 and TCF7L2 and LEF1 and TCF7L1. Furthermore, this assay endpoint can be referred to as a primary readout, because this assay has produced multiple assay endpoints where this one serves a reporter gene function. To generalize the intended target to other relatable targets, this assay endpoint is annotated to the dna binding intended target family, where the subfamily is HMG box protein.
Human liver HepG2 cells are transiently transfected with multiple reporter transcription units (MRTUs) in 6-well plates using FuGene 6 reagent (Roche; 3 ml FuGene/1 mg DNA). The MRTU constructs are regulated by a cis-regulating element (promoter). […] A major difference between the CIS and TRANS system is that in CIS activities of endogenous TFs are measured, whereas the TRANS assay evaluates changes in activities of exogenous, chimeric NR-Gal4 proteins. […] At the end of 24 hour incubation, total RNA was isolated using TriZol reagent (Invitrogen). The isolated RNA is then reverse-transcribed using oligo(dT) primer and Mo-MLV reverse transcriptase (Invitrogen) with DNAse I (Ambion) treatment for 30 min. The one-tenth of the produced cDNA was amplified by PCR using Taq DNA polymerase (Invitrogen) and two reporter sequence-specific primers. The PCR products were fluorescently labeled by primer extension with 6-arboxyfluorescein (6-FAM) 5'-labeled reporter sequence-specific primer (2 min at 95 C, 20 s at 68 C and 10 min at 72 C) and these products were digested with 5U of HpaI (New England Biolabs) for 2h at 37 C. The fragments were purified using Qiaquick PCR columns (Qiagen), analyzed on an ABI 3130xL genetic analyzer (Applied Biosystems) with peak positions identified by using a set of X-rhodamine (ROX)-labeled MapMarker1000 molecular weight standards (BioVentures). The raw capillary electrophoresis data was processed using Attagraph software (Attagene).

For `ClC1=C(Cl)C(Cl)(Cl)C(Cl)=C1Cl`, which outcome is on record?
Its outcome is “inactive”.

What about the AC50 of the same compound?
Its AC50 is 15.4 µM (active).

For `FC(F)(I)C(F)(F)C(F)(F)C(F)(F)C(F)(F)C(F)(F)I`, which AC50 is on record?
Its AC50 is 11.1 µM (active).

Which AC50 does the source give for `OCCC(F)(F)C(F)(F)C(F)(F)C(F)(F)C(F)(F)C(F)(F)C(F)(F)C(F)(F)F` here?
The AC50 was 33.4 µM (active).

What about the outcome of the same compound?
Its outcome is “inactive”.

Which AC50 does the source give for `CC1=C(/C=C/C(C)=C/C=C/C(C)=C/C(=O)O)C(C)(C)CCC1` here?
Its AC50 is 23.7 µM (active) and 102 µM (active).

For `CN(C)C=O`, which outcome is on record?
Its outcome is “inactive”.

For `CCCCCCCCC(=O)O`, which outcome is on record?
The outcome was “inactive”.

Which outcome does the source give for `O=[N+]([O-])c1ccc(O)cc1` here?
The outcome was “inactive”.

With `Cc1ccc(S(=O)(=O)O)c(C)c1` as the compound, how does the outcome read?
The outcome was “inactive”.

With `O=C(O)c1ccccc1C(c1ccc(O)cc1)c1ccc(O)cc1` as the compound, how does the outcome read?
The outcome was “inactive”.

And the AC50?
Its AC50 is 166 µM (active).

With `Oc1cc2ccccc2c2ccccc12` as the compound, how does the outcome read?
Its outcome is “inactive”.

Which outcome does the source give for `CC[C@H](C)[C@@H](C(=O)O)n1sc2ccccc2c1=O` here?
Its outcome is “inactive”.

Which results are given for `CCC(C)(C)C1CCC(O)CC1` (stereo not given)?
AC50: 100 µM (active); outcome: inactive

Which outcome does the source give for `COc1ccc([N+](=O)[O-])cc1N` here?
The outcome was “inactive”.

Which outcome does the source give for `CCOC(=O)CC(O)(CC(=O)OCC)C(=O)OCC` here?
Its outcome is “inactive”.

For `CC[C@H](c1ccc(O)cc1)[C@@H](CC)c1ccc(O)cc1`, which outcome is on record?
The outcome was “inactive”.

And the AC50?
Its AC50 is 9.79 µM (active) and 15.4 µM (active) and 11.1 µM (active).

For `CCCCCCCCCCCCc1ccccc1S(=O)(=O)O`, which outcome is on record?
The outcome was “inactive”.

For `CC(=O)CC(C)(C)O`, which outcome is on record?
Its outcome is “inactive”.

For `OCCC(F)(F)C(F)(F)C(F)(F)C(F)(F)C(F)(F)C(F)(F)F`, which outcome is on record?
The outcome was “inactive”.

Which outcome does the source give for `O=C(/C=C/c1ccc(O)cc1)CC(=O)/C=C/c1ccc(O)cc1` here?
The outcome was “inactive”.

Which outcome does the source give for `CC(C)(C)c1ccc(O)c(C(C)(C)C)c1` here?
The outcome was “inactive”.

For `CC(O)CO` (stereo not given), which outcome is on record?
The outcome was “inactive”.

Which AC50 does the source give for `CCCCCCCCCCCCCC[N+](C)(C)C` here?
The AC50 was 17.2 µM (active) and 7.58 µM (active).

With `c1ccc2cc3c(ccc4ccccc43)cc2c1` as the compound, how does the outcome read?
Its outcome is “inactive”.

Which outcome does the source give for `CCCCCCCC(=O)O` here?
The outcome was “inactive”.

Which outcome does the source give for `COc1cc(CCC(=O)CC(=O)CCc2ccc(O)c(OC)c2)ccc1O` here?
Its outcome is “inactive”.

With `COCC(C)O` (stereo not given) as the compound, how does the outcome read?
The outcome was “inactive”.

Which outcome does the source give for `CCCCCCCCOC(=O)CCCCCCCCC(=O)OCCCCCCCC` here?
The outcome was “inactive”.

Which outcome does the source give for `CN1CCC[C@H]1c1cccnc1` here?
The outcome was “inactive”.

Which outcome does the source give for `O=C1OC2(c3ccccc31)c1cc(Br)c(O)c(Br)c1Oc1c2cc(Br)c(O)c1Br` here?
Its outcome is “inactive”.

For `C=C(C)C(=O)OCCC(F)(F)C(F)(F)C(F)(F)C(F)(F)C(F)(F)C(F)(F)F`, which outcome is on record?
Its outcome is “inactive”.

Which outcome does the source give for `NC(=O)N1C(=O)C(C(=O)c2cc(Cl)cs2)c2cc(F)c(Cl)cc21` (stereo not given) here?
The outcome was “inactive”.

Which AC50 does the source give for `NC(=O)N(O)[C@@H]1C=C[C@H](Oc2cccc(Oc3ccc(F)cc3)c2)C1` here?
The AC50 was 33 µM (active).

Which outcome does the source give for `Cc1cc(CCN2CCN(c3nsc4ccccc34)CC2)cc2c1NC(=O)CC2(C)C` here?
The outcome was “inactive”.

Which outcome does the source give for `CCCOc1sc(C(=O)N2CCC(c3cc(CN)ccc3F)CC2)c(C)c1Br` here?
The outcome was “inactive”.

With `Cc1cc(C)c(O)c(C)c1` as the compound, how does the outcome read?
Its outcome is “inactive”.
